How the values were obtained:
Settings in all cases: treatment time: 24 h
A549-ACTB-RAB5A [1] = experiment: lowest phenotypically active concentration; higher = less potent
In short: (§1)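 The reporter lines, fifteen in total and built by gene editing in A549, HepG2 and WPMY1 cells, used BFP for segmentation alongside GFP and RFP/FusionRed markers. Each was treated at 0.3, 1, 3 or 9 µM for 24 h in four wells and then imaged live, with live-cell features normalised to solvent control wells. Deviation meant ≥3 of 4 wells beyond the 95th percentile of control Euclidean distances; reproducibility meant a median replicate Pearson correlation above the 95th percentile of non-replicates. Only conditions meeting both were scored as phenotypically active.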

A549-CANX-COX4 [2] = experiment: as above
In short: as §1

A549-GM130-SQSTM1 [3] = experiment: as above
In short: as §1

A549-TP53BP1-CLTA [4] = experiment: as above
In short: as §1

HepG2-ACTB-RAB5A [5] = experiment: as above
In short: as §1

A549-ACTB-RAB5A [6] = experiment: phenotypically active (imaging signature differs from DMSO and reproducible) at any of 0.3-9 uM (binary (1 = active, 0 = inactive)); higher = active
In short: as §1

A549-CANX-COX4 [7] = experiment: as above
In short: as §1

A549-GM130-SQSTM1 [8] = experiment: as above
In short: as §1

A549-TP53BP1-CLTA [9] = experiment: as above
In short: as §1

A549-TUBA1B-RELA = experiment: as above
In short: as §1

HepG2-ACTB-RAB5A [10] = experiment: as above
In short: as §1

HepG2-CANX-COX4 = experiment: as above
In short: as §1

HepG2-GM130-SQSTM1 = experiment: as above
In short: as §1

HepG2-TP53BP1-CLTA = experiment: as above
In short: as §1

HepG2-TUBA1B-RELA = experiment: as above
In short: as §1

WPMY1-ACTB-RAB5A = experiment: as above
In short: as §1

WPMY1-CANX-COX4 = experiment: as above
In short: as §1

WPMY1-GM130-SQSTM1 = experiment: as above
In short: as §1

WPMY1-TP53BP1-CLTA = experiment: as above
In short: as §1

WPMY1-TUBA1B-RELA = experiment: as above
In short: as §1

C[C@@H]1O[C@@H](O[C@H]2C[C@@H](O)[C@]3(CO)[C@H]4[C@H](O)C[C@]5(C)[C@@H](C6=CC(=O)OC6)CC[C@]5(O)[C@@H]4CC[C@]3(O)C2)[C@H](O)[C@H](O)[C@H]1O [Strophantine octahydrate]
1 µM: lowest phenotypically active concentration (A549-ACTB-RAB5A [1])
active: phenotypically active (A549-ACTB-RAB5A [6]) 1 | phenotypically active (A549-CANX-COX4 [7]) 1 | phenotypically active (A549-GM130-SQSTM1 [8]) 1 | phenotypically active (A549-TP53BP1-CLTA [9]) 1 | phenotypically active (A549-TUBA1B-RELA) 1 | phenotypically active (HepG2-ACTB-RAB5A [10]) 1 | phenotypically active (HepG2-CANX-COX4) 1 | phenotypically active (HepG2-GM130-SQSTM1) 1 | phenotypically active (HepG2-TP53BP1-CLTA) 1 | phenotypically active (HepG2-TUBA1B-RELA) 1 | phenotypically active (WPMY1-ACTB-RAB5A) 1 | phenotypically active (WPMY1-CANX-COX4) 1 | phenotypically active (WPMY1-GM130-SQSTM1) 1 | phenotypically active (WPMY1-TP53BP1-CLTA) 1 | phenotypically active (WPMY1-TUBA1B-RELA) 1
≤ 0.3 µM: lowest phenotypically active concentration (A549-CANX-COX4 [2]) | lowest phenotypically active concentration (A549-GM130-SQSTM1 [3]) | lowest phenotypically active concentration (A549-TP53BP1-CLTA [4]) | lowest phenotypically active concentration (HepG2-ACTB-RAB5A [5])

CC[C@@H](C(=O)[C@@H](C)[C@@H](O)[C@H](C)[C@@H]1O[C@@H]([C@@H](CC)C(=O)O)CC[C@@H]1C)[C@H]1O[C@]2(C=C[C@@H](O)[C@]3(CC[C@@](C)([C@H]4CC[C@](O)(CC)[C@H](C)O4)O3)O2)[C@H](C)C[C@@H]1C [Salinomycin Sodium]
active: phenotypically active (A549-ACTB-RAB5A [6]) 1 | phenotypically active (A549-CANX-COX4 [7]) 1 | phenotypically active (A549-GM130-SQSTM1 [8]) 1 | phenotypically active (A549-TP53BP1-CLTA [9]) 1 | phenotypically active (A549-TUBA1B-RELA) 1 | phenotypically active (HepG2-ACTB-RAB5A [10]) 1 | phenotypically active (HepG2-CANX-COX4) 1 | phenotypically active (HepG2-GM130-SQSTM1) 1 | phenotypically active (HepG2-TP53BP1-CLTA) 1 | phenotypically active (HepG2-TUBA1B-RELA) 1 | phenotypically active (WPMY1-ACTB-RAB5A) 1 | phenotypically active (WPMY1-CANX-COX4) 1 | phenotypically active (WPMY1-GM130-SQSTM1) 1 | phenotypically active (WPMY1-TP53BP1-CLTA) 1 | phenotypically active (WPMY1-TUBA1B-RELA) 1
1 µM: lowest phenotypically active concentration (A549-CANX-COX4 [2]) | lowest phenotypically active concentration (HepG2-ACTB-RAB5A [5])
≤ 0.3 µM: lowest phenotypically active concentration (A549-ACTB-RAB5A [1]) | lowest phenotypically active concentration (A549-GM130-SQSTM1 [3]) | lowest phenotypically active concentration (A549-TP53BP1-CLTA [4])

COc1cc([C@@H]2c3cc4c(cc3[C@H](O)[C@H]3COC(=O)[C@H]23)OCO4)cc(OC)c1OC [Podophyllotoxin]
≤ 0.3 µM: lowest phenotypically active concentration (A549-ACTB-RAB5A [1]) | lowest phenotypically active concentration (A549-CANX-COX4 [2]) | lowest phenotypically active concentration (A549-GM130-SQSTM1 [3]) | lowest phenotypically active concentration (A549-TP53BP1-CLTA [4]) | lowest phenotypically active concentration (HepG2-ACTB-RAB5A [5])
active: phenotypically active (A549-ACTB-RAB5A [6]) 1 | phenotypically active (A549-CANX-COX4 [7]) 1 | phenotypically active (A549-GM130-SQSTM1 [8]) 1 | phenotypically active (A549-TP53BP1-CLTA [9]) 1 | phenotypically active (A549-TUBA1B-RELA) 1 | phenotypically active (HepG2-ACTB-RAB5A [10]) 1 | phenotypically active (HepG2-CANX-COX4) 1 | phenotypically active (HepG2-GM130-SQSTM1) 1 | phenotypically active (HepG2-TP53BP1-CLTA) 1 | phenotypically active (HepG2-TUBA1B-RELA) 1 | phenotypically active (WPMY1-ACTB-RAB5A) 1 | phenotypically active (WPMY1-CANX-COX4) 1 | phenotypically active (WPMY1-GM130-SQSTM1) 1 | phenotypically active (WPMY1-TP53BP1-CLTA) 1 | phenotypically active (WPMY1-TUBA1B-RELA) 1

CC(C)[C@H]1C(=O)O[C@@H]2CCN3CC=C(COC(=O)[C@](C)(O)[C@@]1(C)O)[C@H]23 [Trichodesmine]
inactive: phenotypically active (A549-ACTB-RAB5A [6]) 0 | phenotypically active (A549-CANX-COX4 [7]) 0 | phenotypically active (A549-GM130-SQSTM1 [8]) 0 | phenotypically active (A549-TP53BP1-CLTA [9]) 0 | phenotypically active (A549-TUBA1B-RELA) 0 | phenotypically active (HepG2-ACTB-RAB5A [10]) 0 | phenotypically active (HepG2-CANX-COX4) 0 | phenotypically active (HepG2-GM130-SQSTM1) 0 | phenotypically active (HepG2-TP53BP1-CLTA) 0 | phenotypically active (HepG2-TUBA1B-RELA) 0 | phenotypically active (WPMY1-ACTB-RAB5A) 0 | phenotypically active (WPMY1-CANX-COX4) 0 | phenotypically active (WPMY1-GM130-SQSTM1) 0 | phenotypically active (WPMY1-TP53BP1-CLTA) 0 | phenotypically active (WPMY1-TUBA1B-RELA) 0

From the supplement of paper PMC7411054
